From PubChem BioAssay (NCATS) come the findings set out here.

Assay [1] is described as follows: qHTS of pediatric cancer cell lines to identify multiple opportunities for drug repurposing: Confirmatory screen for DAOY cells (AID 1347114). Further: nearly all actives have a fitted effect of over 65% in size. In short, it runs like this:
(§1)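 Viability measured as metabolically active cells via CellTiter-Glo luminescence following 48 hours of compound exposure, 11-point dilutions in confirmatory testing. 500-1,000 cells/well plated 5 hours before dosing; controls were DMSO and 2.3 µM bortezomib.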

The nature of assay [2]: qHTS of pediatric cancer cell lines to identify multiple opportunities for drug repurposing: Confirmatory screen for SJ-GBM2 cells (AID 1347116). Further: nearly all actives have a fitted effect of over 60% in size.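 On activity change, negative = cytotoxic: plate controls were DMSO for no effect and bortezomib for full effect.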 In a few lines: as §1
Assay [3] is described as follows: qHTS of pediatric cancer cell lines to identify multiple opportunities for drug repurposing: Confirmatory screen for BT-37 cells (AID 1347117). Further: nearly all actives have a fitted effect of over 55% in size.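 On activity change, negative = cytotoxic: plate controls were DMSO for no effect and bortezomib for full effect.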 The following applies: BT-37 pediatric cancer cells, viability; activity change, negative = cytotoxic: at 45.9 µM (top of the series). In a few lines:
(§2)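 Cells (500-1,000/well) rested 5 h, then received compounds for 48 h; metabolically active cells were measured by CellTiter-Glo luminescence. Final concentrations spanned up to 46 µM (MIPE, 11-point) or 0.59 nM-46 µM (NPC, 8-point) in primary screens, 11-point in follow-ups.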

Assay [4] can be described thus: qHTS of pediatric cancer cell lines to identify multiple opportunities for drug repurposing: Confirmatory screen for TC32 cells (AID 1347118).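 Further: cells exposed to compound for 48 h before the read; nearly all actives have a fitted effect of over 65% in size.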 In short, it runs like this: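 Luminescent ATP read-out (CellTiter-Glo) of metabolically active TC32 cells after 48 h exposure. Concentration-response curves came from 11-point (MIPE, 0.78 nM–46 µM) or 8-point (NPC, 0.59 nM–46 µM) primary titrations; follow-up used 11 points.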

The nature of assay [5]: qHTS of pediatric cancer cell lines to identify multiple opportunities for drug repurposing: Confirmatory screen for U-2 OS cells (AID 1347122). Further: nearly all actives have a fitted effect of over 65% in size. In short, it runs like this:
as §2

A short description of assay [6]: qHTS of pediatric cancer cell lines to identify multiple opportunities for drug repurposing: Confirmatory screen for Rh41 cells (AID 1347123).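 Further: 48 h compound exposure; nearly all actives have a fitted effect of over 60% in size.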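 On activity change, negative = cytotoxic: plate controls were DMSO for no effect and bortezomib for full effect.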 In short, it runs like this: as §2
Assay [7] in a line: qHTS of pediatric cancer cell lines to identify multiple opportunities for drug repurposing: Confirmatory screen for RD cells (AID 1347124).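 Further: cells exposed to compound for 48 h before viability readout; nearly all actives have a fitted effect of over 65% in size.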 On activity change, negative = cytotoxic: on the % scale 0 is the no-effect control and ±100 the full control effect. In a few lines: as §2
Assay [8] can be described thus: qHTS of pediatric cancer cell lines to identify multiple opportunities for drug repurposing: Confirmatory screen for MG 63 (6-TG R) cells (AID 1347119). Further: nearly all actives have a fitted effect of over 55% in size. In short, it runs like this: as §2
Assay [9] can be described thus: qHTS of pediatric cancer cell lines to identify multiple opportunities for drug repurposing: Confirmatory screen for control Hh wild type fibroblast cells (AID 1347121). Further: nearly all actives have a fitted effect of over 70% in size. In a few lines:
as §2

A short description of assay [10]: qHTS of pediatric cancer cell lines to identify multiple opportunities for drug repurposing: Confirmatory screen for NB-EBc1 cells (AID 1347115).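 Further: cells exposed to compound for 48 h before the viability read; nearly all actives have a fitted effect of over 45% in size.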 On activity change, negative = cytotoxic: on the % scale 0 is the no-effect control and ±100 the full control effect. In a few lines:
as §2

Results filed as inconclusive are left out. Activity calls are given as the source filed them. The call rests on the fitted dose curve; in most records, active means well fitted curve in the direction sought with a large enough effect; inconclusive means small, poorly fitted or top-dose-only effect, or another doubt; inactive means no such curve, though single readings can be large; an effect the other way counts as inactive or inconclusive.
Potency means the concentration at half of the fitted maximal effect.

Consider `COC1=C2C[C@@H](C)C[C@H](OC)[C@@H](O)[C@@H](C)C=C(C)[C@H](OC(N)=O)[C@@H](OC)C=CC=C(C)C(=O)NC(=CC1=O)C2=O`, for which the Potency in assay [1] was 5.85 µM (active); in assay [2], 1.31 µM (active); in assay [3], 1.04 µM (active); in assay [4], 0.928 µM (active); in assay [5], 1.04 µM (active); in assay [6], 2.33 µM (active). The Potency in assay [7] was 0.928 µM (active).
Regarding `COc1cc([C@@H]2c3cc4c(cc3[C@H](O)[C@H]3COC(=O)[C@@H]23)OCO4)cc(OC)c1OC`, the Potency in assay [1] is 0.414 µM (active); in assay [3], 1.17 µM (active); in assay [4] it was 0.465 µM (active); in assay [8] it was 0.737 µM (active); in assay [5], 1.85 µM (active); in assay [7], 0.928 µM (active). Also, in assay [9], the Potency entry is “inactive”.
`Cc1cnc(Nc2ccc(N3CCN(C)CC3)cc2)nc1Nc1cccc(S(=O)(=O)NC(C)(C)C)c1`: the Potency in assay [1] is 18.5 µM (active); in assay [3], 5.85 µM (active); in [4] it was 2.33 µM (active); in [8], 2.93 µM (active); in assay [9] it was 14.7 µM (active); in assay [7], 7.37 µM (active).
As to `O=C(C=CC#Cc1cccc(NS(=O)(=O)c2ccccc2)c1)NO`, the Potency in assay [2] was 4.65 µM (active); in assay [3] it was 2.61 µM (active); in assay [4] it was 0.737 µM (active); in [8] it was 2.61 µM (active); in [5], 0.928 µM (active); in [7], 5.22 µM (active).
On to `CCc1cc(C(C)=NOCc2ccc(C3CCCCC3)c(C(F)(F)F)c2)ccc1CN1CC(C(=O)O)C1`, for which the Potency result in assay [10], in [8], in assay [9], in assay [5] and in assay [7] was “inactive” each time. For the same compound, the Potency in [4] is 9.27 µM (active).
For `CC1(C)O[C@@H]2C[C@H]3[C@@H]4CCC5=CC(=O)C=C[C@]5(C)[C@@H]4[C@@H](O)C[C@]3(C)[C@]2(C(=O)CO)O1`, the Potency entry in [2], in assay [3], in assay [4], in [8], in [9] and in assay [5] was “inactive” in each case. In [7], the Potency entry is “inactive”.
For the compound `COc1ccc(C=Cc2cc(OC)c(OC)c(OC)c2)cc1NC(=O)[C@H](N)CO`, the Potency in assay [10] was 0.0522 µM (active); in [2], 0.827 µM (active); in [3] it was 0.0737 µM (active); in assay [4] it was 0.0465 µM (active); in [8] it was 0.0465 µM (active); in [5], 0.117 µM (active). For the same compound, the Potency in [7] is 0.131 µM (active). The Potency result in assay [9] was “inactive”.
On to `C[N+](C)([O-])CCNc1ccc(NCC[N+](C)(C)[O-])c2c1C(=O)c1c(O)ccc(O)c1C2=O`, for which the Potency result in assay [10], in [8], in [9] and in [5] was “inactive” each time. For the same compound, the Potency in [4] was 4.14 µM (active).
In the case of `CC(C)C[C@H](NC(=O)[C@@H](NC(=O)c1cccc(-c2ccccc2)n1)[C@@H](C)O)B(O)O`, the Potency is 0.0465 µM (active) in [2]; 0.0737 µM (active) in assay [3]; 0.0585 µM (active) in assay [4]; 0.0165 µM (active) in assay [8]; 20.8 µM (active) in assay [9]; 0.0369 µM (active) in assay [5]. Further, the Potency in [7] is 0.0522 µM (active).
For `COc1ccc(Nc2cc(-c3cnc(N)nc3)nc(N3CCOCC3)n2)cn1`, the Potency is 2.61 µM (active) in [2]; 10.4 µM (active) in assay [3]; 3.69 µM (active) in assay [4]; 1.31 µM (active) in assay [8]; 9.27 µM (active) in [5]; 2.61 µM (active) in assay [7]. In [9], the Potency entry is “inactive”.
In the case of `CC[C@@]1([C@@H]2O[C@@H]([C@H]3O[C@@](O)(CO)[C@H](C)C[C@H]3C)C[C@H]2C)CC[C@H]([C@]2(C)CC[C@]3(C[C@H](O)[C@@H](C)[C@@H]([C@@H](C)[C@@H](OC)[C@H](C)C(=O)O)O3)O2)O1`, the Potency was 1.15 µM (active) in assay [2]; 0.204 µM (active) in assay [3]; 0.288 µM (active) in assay [4]; 0.512 µM (active) in assay [8]; 2.57 µM (active) in assay [5]; 0.91 µM (active) in assay [6]. The Potency in assay [7] was 2.29 µM (active).
Turning to `CN[C@@H]1C[C@H]2O[C@@](C)([C@H]1OC)n1c3ccccc3c3c4c(c5c6ccccc6n2c5c31)C(=O)N[C@H]4O`, the Potency in [2] is 2.61 µM (active); in [3] it was 2.61 µM (active); in [4], 0.414 µM (active); in [8], 0.104 µM (active); in assay [9], 10.4 µM (active); in assay [5], 0.369 µM (active).
As for `Cn1c(Nc2ccc(C(F)(F)F)cc2)nc2cc(Oc3ccnc(-c4ncc(C(F)(F)F)[nH]4)c3)ccc21`, the Potency in assay [10] is 16.5 µM (active); in assay [3], 4.65 µM (active); in assay [4], 0.928 µM (active); in assay [8] it was 13.1 µM (active). Further, the Potency result in [2] is “inactive”.
For the compound `COc1ccc(C(C)=O)c(O)c1`, the Potency entry in assay [10], in assay [3], in [8], in assay [9], in assay [5] and in [6] was “inactive” throughout. In addition, the Potency result in assay [7] is “inactive”.
Consider `CS[C@H]1SC[C@@H]2C(=O)N(C)[C@H](C(C)C)C(=O)OC[C@H](NC(=O)c3cnc4ccccc4n3)C(=O)N[C@H](C)C(=O)N(C)[C@@H]1C(=O)N(C)[C@H](C(C)C)C(=O)OC[C@H](NC(=O)c1cnc3ccccc3n1)C(=O)N[C@H](C)C(=O)N2C`, for which the Potency entry in assay [10], in [2], in [8] and in assay [9] was “inactive” each time. Besides, in assay [3], the activity change, negative = cytotoxic is 1.7% (active). For the same compound, the Potency in assay [5] is 0.0208 µM (active); in assay [6], 0.0059 µM (active).
In the case of `Oc1cc(-c2nc(-c3ccccc3)[nH]c2-c2ccncc2)ccc1Cl`, the Potency in assay [2] was 7.37 µM (active); in [3], 2.61 µM (active); in [4], 7.37 µM (active); in assay [5], 18.5 µM (active); in assay [7] it was 16.5 µM (active). Moreover, the Potency result in assay [8] was “inactive”.
As to `NS(=O)(=O)OC[C@@H]1C[C@@H](n2ccc3c(N[C@H]4CCc5ccccc54)ncnc32)C[C@H]1O`, the Potency entry in [2], in assay [3], in [4], in [8], in [9] and in assay [5] was “inactive” each time. Moreover, the Potency entry in assay [7] was “inactive”.
On to `C[C@H](NCc1ccc2c(c1)nc(NC(=O)c1ccc(-c3cn[nH]c3)s1)n2CCc1ccccc1)C(C)(C)C`, for which the Potency in [10] is 1.31 µM (active); in assay [2], 0.928 µM (active); in assay [3] it was 0.928 µM (active); in [4] it was 0.928 µM (active); in [8], 2.33 µM (active); in assay [9], 10.4 µM (active). Further, the Potency was 1.17 µM (active) in assay [5], 0.928 µM (active) in assay [6] and 1.17 µM (active) in assay [7].
